The text below walks through data of PubChem BioAssay.

Calls of active or inactive are those of the source.

Experiment [1] is described as follows: A549 cell viability effects, profiling panel, calcein-AM fluorescence, 48 h, basal (AID 1162). Particulars: higher = more signal.
Experiment [2] can be described thus: adipocyte viability effects, profiling panel, cell-based, 3T3-L1 adipocytes, calcein-AM fluorescence, 48 h, basal (AID 1163). Particulars: 3T3-L1 adipocytes viability, higher = more signal.
A short description of experiment [3]: HepG2 cell viability effects, profiling panel, calcein-AM fluorescence, 48 h, basal (AID 1164). The following applies: higher = more signal.
Experiment [4] is described as follows: MM1S cell viability effects, profiling panel, calcein-AM fluorescence, 48 h, basal (AID 1165).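 Note: viability of MM1S multiple myeloma cells under basal unstimulated conditions.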 The following applies: higher = more signal.
Experiment [5] in a line: basal RPMI8226 viability, no added stimulus, profiling panel, cell-based, calcein-AM fluorescence, 48 h, PK04 Diversity Set (AID 1166).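 Note: cells grown under basal conditions without added stimulus.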 The following applies: RPMI8226 myeloma viability, higher = more signal.
Experiment [6] in a line: basal HepG2 mitochondrial membrane potential changes, profiling panel, cell-based, JC-1 fluorescence, 24 h, 100 nL compound (AID 1167). The following applies: higher = more signal.
Experiment [7] can be described thus: basal 3T3-L1 adipocyte mitochondrial potential changes, profiling panel, cell-based, JC-1 fluorescence, 3T3-L1 adipocytes, 24 h, 100 nL compound (AID 1168). The following applies: JC-1 mitochondrial fluorescence, higher = more signal, called active from +8 up or from −8 down.
Experiment [8] is described as follows: basal RPMI8226 mitochondrial membrane potential changes, profiling panel, cell-based, JC-1 fluorescence, 24 h, 100 nL compound (AID 1169). Particulars: RPMI8226 myeloma, JC-1 mitochondrial potential fluorescence, higher = more signal.
A short description of experiment [9]: basal MM1S mitochondrial membrane potential changes, profiling panel, cell-based, JC-1 fluorescence, 24 h, 100 nL compound (AID 1170). The following applies: higher = more signal.
Experiment [10] can be described thus: A549 lung cancer cell viability effects, profiling panel, resazurin fluorescence, 24 h, PK04 Diversity Set (AID 1171). The following applies: higher = more signal, called active from +8 up or from −8 down. For orientation: Alamar Blue is a resazurin reagent that responds to reducing activity.
Note: test concentration not given here.

As to `CC(C)CN1C(=O)[C@@]2(Cc3ccccc31)c1ccccc1C(=O)N(Cc1ccccc1)[C@H]2c1ccc(CO)cc1`, the z-score in [1] was -0.225; in experiment [2], -0.0208; in [3], -0.134; in experiment [4], -0.688; in [5], -0.152; in experiment [6] it was -0.529. Moreover, the z-score in experiment [7] was -0.224 (inactive); in [8], 0.0482; in experiment [9], 1.07; in experiment [10], -0.252 (inactive).

As to `[N-]=[N+]=NCc1ccccc1[C@H]1OC(c2ccc(OCCCO)cc2)=N[C@@]1(Cc1ccccc1)C(N)=O`, the z-score in experiment [1] is 0.267; in [2], 0.514; in experiment [3], 1.63; in experiment [4], -0.0987; in [5], 0.317; in experiment [6] it was 1.19. Also, the z-score in experiment [7] is 0.593 (inactive); in experiment [8] it was -0.418; in experiment [9], -1.01; in experiment [10], 1.16 (inactive).

For the compound `COC(=O)C(CC#Cc1ccc2c(c1)[C@]1(C(=O)N2)[C@H](C(=O)N2CCc3cc(OC)c(OC)cc3C2)[C@H]2C(=O)O[C@H](c3ccccc3)[C@H](c3ccccc3)N2[C@@H]1c1ccc(O)cc1)C(=O)OC`, the z-score in experiment [1] was -0.703; in experiment [2], 1.08; in experiment [3], 0.613; in [4], -0.993; in experiment [5], -3.27; in experiment [6], -1.81. The z-score is 0.604 (inactive) in experiment [7], -0.606 in experiment [8], 0.567 in experiment [9] and -0.216 (inactive) in [10].

For `CN(C)C(=O)[C@@]1(CCC(=O)OC(C)(C)C)COC(c2ccc(OCCCO)cc2)=N1`, the z-score in experiment [1] is 0.236; in experiment [2] it was -0.417; in experiment [3], 0.306; in [4], 0.0475; in experiment [5], 0.0972; in experiment [6], -0.868. In addition, the z-score in experiment [7] is 0.0942 (inactive); in experiment [8] it was 0.0733; in [9], -1.14; in experiment [10] it was 0.594 (inactive).

Consider `OCc1ccc(-c2cc[n+](Cc3cccc(OC(F)(F)F)c3)cc2)cc1`, for which the z-score is -1.19 in experiment [1]; 0.983 in experiment [2]; -0.52 in [3]; 0.47 in [4]; -0.483 in [5]; -0.628 in experiment [6]. Also, the z-score in [7] was 0.296 (inactive); in experiment [8], -0.672; in [9], -0.704; in experiment [10], -0.395 (inactive).

Regarding `CC(C)N1C(=O)c2ccccc2[C@](C)(C(=O)O)[C@@H]1c1ccc(CO)cc1`, the z-score in [1] was -0.786; in [2] it was 0.0073; in experiment [3] it was -0.876; in [4], 0.0364; in [5], 0.0868; in [6], 0.0703. Besides, the z-score in experiment [7] was 0.597 (inactive); in experiment [8] it was 0.663; in experiment [9] it was -0.188; in experiment [10] it was 0.069 (inactive).

As for `COCCCNC(=O)[C@@]1(Cc2ccccc2I)c2ccccc2C(=O)N(Cc2ccccc2Cl)[C@H]1c1ccc(CO)cc1`, the z-score in experiment [1] is -0.119; in [2], 0.39; in [3] it was 0.9; in experiment [4], -0.36; in experiment [5], -0.503; in experiment [6] it was 1.29. Also, the z-score in [7] was 0.781 (inactive); in experiment [8] it was -0.778; in experiment [9] it was 0.148; in experiment [10], 2.16 (inactive).

`CO[C@H]1O[C@H](CO)[C@@H](OC(=O)c2ccc(Br)cc2)[C@@H]2OC(=O)[C@H](Cc3cccc(Br)c3)C/C=C/C[C@@H](Cc3cccc(Br)c3)C(=O)O[C@@H]12`: the z-score is -0.0692 in experiment [1]; 1.09 in experiment [2]; -0.542 in experiment [3]; -1.82 in experiment [4]; -3.5 in [5]; -3.52 in experiment [6]. Also, the z-score in experiment [7] is -0.442 (inactive); in [8], 0.229; in experiment [9], -0.698; in experiment [10], -0.932 (inactive).

For the compound `CO[C@H]1O[C@H](CO)[C@@H](OC(=O)Nc2ccc(C(F)(F)F)cc2)[C@H](OC(=O)Nc2ccccc2)[C@H]1OC(=O)Nc1ccccc1`, the z-score was -3.56 in experiment [1]; 1.96 in [2]; -5.2 in experiment [3]; -3.39 in experiment [4]; -4.45 in experiment [5]; -1.93 in [6]. In addition, the z-score in [7] was 0.575 (inactive); in experiment [8], -1.27; in experiment [9] it was -1.45; in experiment [10] it was -6.31 (inactive).

In the case of `CCOC(=O)C[C@H]1[C@H](OC(=O)c2ccc(C(=O)c3ccccc3)cc2)[C@@H](NC(=O)C2CCCCC2)c2cc(OCCCO)ccc2N1C(=O)Cc1ccc(OC)cc1`, the z-score in experiment [1] is 0.273; in experiment [2], 0.628; in [3] it was 0.918; in experiment [4], -0.4; in experiment [5] it was -0.631; in [6], 1.06. In addition, the z-score in experiment [7] is -0.76 (inactive); in experiment [8], 0.368; in experiment [9] it was -0.812; in experiment [10] it was -0.0859 (inactive).

In the case of `COCCCNC(=O)[C@@]1(C)c2ccccc2C(=O)N(c2ccc(C)cn2)[C@H]1c1ccc(CO)cc1`, the z-score is -0.255 in experiment [1]; -1.13 in experiment [2]; -0.956 in experiment [3]; -0.0048 in experiment [4]; -0.857 in experiment [5]; -0.587 in experiment [6]. The z-score in experiment [7] was 0.285 (inactive); in [8], 0.054; in experiment [9], -0.295; in experiment [10] it was 0.999 (inactive).

For `COCCOC(=O)N1C(=O)[C@@]2(c3cc(C#Cc4ccc(OC)cc4)ccc31)[C@H](C(=O)N1CCc3cc(OC)c(OC)cc3C1)[C@H]1C(=O)O[C@H](c3ccccc3)[C@H](c3ccccc3)N1[C@@H]2c1ccc(OCCO)cc1`, the z-score in experiment [1] is -0.403; in [2], 1.41; in [3] it was -1.13; in [4] it was -0.0142; in experiment [5] it was -1.38; in [6], -0.999. Besides, the z-score in [7] is 2.31 (inactive); in experiment [8] it was -0.223; in [9], -0.919; in [10], -0.0945 (inactive).

Take `COCCOC(=O)N1C(=O)[C@@]2(c3cc(C#CC4(O)CCCCCC4)ccc31)[C@H](C(=O)N1CCN(c3ncccn3)CC1)[C@H]1C(=O)O[C@H](c3ccccc3)[C@H](c3ccccc3)N1[C@@H]2c1ccc(O)cc1`: the z-score in experiment [1] was 1.09; in experiment [2], 0.146; in experiment [3], 0.871; in experiment [4] it was -1.12; in [5], -0.372; in [6] it was -0.641. Also, the z-score was 0.799 (inactive) in experiment [7], -0.57 in experiment [8], 0.532 in experiment [9] and 0.445 (inactive) in experiment [10].

Take `[N-]=[N+]=NCc1ccccc1C[C@]1(C(=O)NCCN2CCOCC2)N=C(c2ccc(OCCCO)cc2)O[C@H]1c1ccccc1`: the z-score is 0.112 in [1]; 0.117 in experiment [2]; -0.493 in [3]; -0.338 in [4]; -1.06 in experiment [5]; 0.871 in experiment [6]. Besides, the z-score in experiment [7] was 0.469 (inactive); in experiment [8], -0.636; in experiment [9], -0.54; in experiment [10], 1.29 (inactive).

For `CCCC=C(CCC)[C@@H](NS(=O)(=O)CC)c1ccccc1`, the z-score is -2.33 in experiment [1]; -0.924 in [2]; -1.71 in experiment [3]; -2.83 in experiment [4]; -3.64 in [5]; -2.68 in experiment [6]. In addition, the z-score in experiment [7] is -0.517 (inactive); in [8] it was -0.889; in [9] it was -0.177; in [10], 0.677 (inactive).
